Measured values as given in PubChem BioAssay (EPA / NIEHS).
Records with an inconclusive call do not appear. Calls of active or inactive are those of the source. Rule for the calls: active = hit-call score of the fitted dose curve at least 0.9, where 1 is the maximum; inconclusive = response in the unintended direction; inactive = score below 0.9.

target: human Protein Tyrosine Phosphatase Non-receptor Type 6 (PTPN6), PTPN6 (gene 5777) (UniProt P29350); assay: NVS_ENZ_hPTPN6: NovaScreen (NVS) Enzymatic Assay for human Protein Tyrosine Phosphatase Non-receptor Type 6 (PTPN6) (AID 2283210)
Sequence (P29350 whole entry, looked up): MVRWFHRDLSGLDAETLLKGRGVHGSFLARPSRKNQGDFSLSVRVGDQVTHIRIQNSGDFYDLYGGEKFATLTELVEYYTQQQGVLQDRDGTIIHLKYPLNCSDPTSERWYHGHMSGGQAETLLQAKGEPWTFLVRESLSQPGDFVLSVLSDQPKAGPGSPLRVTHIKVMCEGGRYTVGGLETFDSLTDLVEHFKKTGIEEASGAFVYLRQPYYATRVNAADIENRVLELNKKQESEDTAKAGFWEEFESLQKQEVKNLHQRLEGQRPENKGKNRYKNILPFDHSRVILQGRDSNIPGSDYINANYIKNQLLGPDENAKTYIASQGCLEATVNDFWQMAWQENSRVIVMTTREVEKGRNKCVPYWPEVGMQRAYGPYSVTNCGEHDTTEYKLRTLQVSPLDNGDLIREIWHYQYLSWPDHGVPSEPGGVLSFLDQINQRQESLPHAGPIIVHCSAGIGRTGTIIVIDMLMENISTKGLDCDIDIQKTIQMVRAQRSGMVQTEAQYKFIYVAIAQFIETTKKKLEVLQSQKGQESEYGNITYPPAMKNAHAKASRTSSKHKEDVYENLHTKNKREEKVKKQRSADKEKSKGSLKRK
Method in brief: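 Recombinant human PTPN6 from SF9 cells, enzyme activity followed by fluorescence after mobility-shift separation of substrate and product at 1.33 h. Chemicals first tested at a single 25 uM in duplicate, then confirmed across concentration series; loss of signal relative to DMSO.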

Question: With OCCOCCOCCO as the molecule, how does the outcome read?
Answer: inactive

Question: How did the outcome turn out when CNC(C)=O was run?
Answer: inactive

Question: O=C(O)c1cccc(C(=O)O)c1 was tested. Which outcome did it give?
Answer: inactive

Question: O=S1(=O)CCCO1 was tested. Which outcome did it give?
Answer: inactive

Question: Which outcome does the source give for O=C(O)[C@H](O)[C@@H](O)C(=O)O here?
Answer: inactive

Question: For NC(=O)NN=Cc1ccc([N+](=O)[O-])o1, which AC50 is on record?
Answer: 10.9 µM (active)

Question: With NNC(=O)c1ccncc1 as the molecule, how does the outcome read?
Answer: inactive

Question: How did the outcome turn out when CC1(C)C(=O)N(Cl)C(=O)N1Cl was run?
Answer: inactive

Question: C[C@]12C=CC(=O)C=C1CC[C@H]1[C@@H]3C[C@@H](O)[C@](O)(C(=O)CO)[C@@]3(C)C[C@H](O)[C@@]12F was tested. Which outcome did it give?
Answer: inactive

Question: With COS(C)(=O)=O as the molecule, how does the outcome read?
Answer: inactive

Question: How did the outcome turn out when c1ccc2ncccc2c1 was run?
Answer: inactive

Question: Which outcome does the source give for C=CN1CCCC1=O here?
Answer: inactive

Question: With OC[C@H]1O[C@@H]2O[C@H]3[C@H](O)[C@@H](O)[C@@H](O[C@H]4[C@H](O)[C@@H](O)[C@@H](O[C@H]5[C@H](O)[C@@H](O)[C@@H](O[C@H]6[C@H](O)[C@@H](O)[C@@H](O[C@H]7[C@H](O)[C@@H](O)[C@@H](O[C@H]1[C@H](O)[C@H]2O)O[C@@H]7CO)O[C@@H]6CO)O[C@@H]5CO)O[C@@H]4CO)O[C@@H]3CO as the molecule, how does the outcome read?
Answer: inactive

target: human Rho Associated Coiled-coil Containing Protein Kinase 1 (ROCK1), ROCK1 (gene 6093) (UniProt Q13464); assay: NVS_ENZ_hROCK1: NovaScreen (NVS) Enzymatic Assay for human Rho Associated Coiled-coil Containing Protein Kinase 1 (ROCK1) (AID 2283214)
Sequence (Q13464 whole entry, looked up): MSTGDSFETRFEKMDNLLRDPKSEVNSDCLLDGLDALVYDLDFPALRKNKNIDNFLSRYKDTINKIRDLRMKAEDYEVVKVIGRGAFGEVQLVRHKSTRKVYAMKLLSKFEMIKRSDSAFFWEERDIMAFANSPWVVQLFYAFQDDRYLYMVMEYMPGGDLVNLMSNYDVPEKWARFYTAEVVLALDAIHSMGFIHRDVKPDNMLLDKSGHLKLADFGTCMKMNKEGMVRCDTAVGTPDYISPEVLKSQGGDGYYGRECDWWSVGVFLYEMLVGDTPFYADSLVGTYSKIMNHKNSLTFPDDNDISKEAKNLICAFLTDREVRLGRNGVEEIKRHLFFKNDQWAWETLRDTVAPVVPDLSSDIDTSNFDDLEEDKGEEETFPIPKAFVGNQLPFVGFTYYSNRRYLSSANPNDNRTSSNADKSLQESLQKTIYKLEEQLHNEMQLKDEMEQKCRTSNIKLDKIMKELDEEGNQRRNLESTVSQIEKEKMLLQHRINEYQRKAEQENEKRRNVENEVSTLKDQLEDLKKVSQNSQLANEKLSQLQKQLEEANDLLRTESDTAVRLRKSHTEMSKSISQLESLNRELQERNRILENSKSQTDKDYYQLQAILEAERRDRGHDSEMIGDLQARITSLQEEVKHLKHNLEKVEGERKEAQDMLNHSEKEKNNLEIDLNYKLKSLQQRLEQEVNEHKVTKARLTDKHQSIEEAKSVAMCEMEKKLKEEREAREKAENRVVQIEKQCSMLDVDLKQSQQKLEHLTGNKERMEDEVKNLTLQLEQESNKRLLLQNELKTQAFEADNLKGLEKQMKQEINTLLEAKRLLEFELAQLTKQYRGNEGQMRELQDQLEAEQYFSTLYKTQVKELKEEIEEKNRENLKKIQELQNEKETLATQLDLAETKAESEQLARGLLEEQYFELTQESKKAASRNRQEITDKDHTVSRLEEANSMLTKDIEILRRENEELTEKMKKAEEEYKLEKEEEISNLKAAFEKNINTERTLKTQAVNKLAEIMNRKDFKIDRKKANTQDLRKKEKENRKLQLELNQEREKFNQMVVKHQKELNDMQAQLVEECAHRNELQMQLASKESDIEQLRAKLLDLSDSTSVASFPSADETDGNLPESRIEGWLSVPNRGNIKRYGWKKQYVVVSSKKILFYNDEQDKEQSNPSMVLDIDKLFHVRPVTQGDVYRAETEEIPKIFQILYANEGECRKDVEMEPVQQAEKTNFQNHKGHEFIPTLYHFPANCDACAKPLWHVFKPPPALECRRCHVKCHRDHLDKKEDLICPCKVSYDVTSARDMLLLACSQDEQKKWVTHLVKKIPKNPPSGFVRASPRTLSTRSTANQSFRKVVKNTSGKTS
Experimental: NVS_ENZ_hROCK1 is a biochemical, single-readout assay that uses extracted gene-proteins in a cell-free assay. Measurements were taken 1 hour after chemical dosing in a 384-well plate.NVS_ENZ_hROCK1 is one of one assay component(s) measured or calculated from the NVS_ENZ_hROCK1 assay. It is designed to make measurements of enzyme activity, a form of enzyme reporter, as detected with fluorescence intensity signals by Fluorescence and electrophoretic mobility shift technology.Data from the assay component NVS_ENZ_hROCK1 was analyzed into 1 assay endpoint. This assay endpoint, NVS_ENZ_hROCK1, was analyzed in the positive analysis fitting direction relative to DMSO as the negative control and baseline of activity. Using a type of enzyme reporter, loss-of-signal activity can be used to understand changes in the enzymatic activity as they relate to the gene ROCK1. Furthermore, this assay endpoint can be referred to as a primary readout, because this assay has produced multiple assay endpoints where this one serves a enzymatic activity function. To generalize the intended target to other relatable targets, this assay endpoint is annotated to the kinase intended target family, where the subfamily is serine/threonine kinase.
Binding assays used specific radioligands (tritiated, iodinated) with non-radioactive competitive displacement ligands in agonist or antagonist protocols (as indicated) and various reference compounds and inhibitors to titrate specific binding to receptors and transporters. Most enzyme assays (CYPs, kinases, phosphatases, proteases, HDACs) used recombinant protein and specific substrates (fluorescence mostly, some colorimetric and radioactive) and inhibitors, followed by a biochemical separation of substrate and product. All assays for the biochemical HTS were initially run in duplicate at a single concentration (10 uM for CYP450 assays and 25 uM for all others). […] Each assay was run with positive and negative controls, and concurrent controls on every plate. The follow-up (secondary) screen tested active chemical-pairs in concentration series, as well as a few additional assays not tested in the primary screen, some selected negative inactives, and several cases re-run in the concentration series for confirmatory purposes.

Question: CCN(CC)C(=S)SSC(=S)N(CC)CC was tested. Which outcome did it give?
Answer: inactive

Question: How did the outcome turn out when CCCc1ccccc1 was run?
Answer: inactive

Question: How did the outcome turn out when CC(=O)c1ccccc1 was run?
Answer: inactive
